Screens deposited in PubChem BioAssay by National Center for Advancing Translational Sciences (NCATS).
ATXN2 expr inh = reduces ATXN2 reporter expression in HEK-293 cells | Potency, µM (titrated, usually from 57 µM), inactives show at the top dose activity change, negative = inhibition, usual class: inhibitors | AID 1745845 | HEK-293 ATXN2-luciferase reporter, luminescence, 24 h | 360,000 tested, 0.72% active; note: % is set by controls: 0 for no effect and ±100 for the full control effect; nearly all actives have a fitted effect of over 55% in size
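ATXN2-luciferase reporter cells (luciferase flanked by upstream and downstream ATXN2 gene portions) were treated 24 h at 37 °C with compounds at up to 57 uM. SteadyGlo luminescence gave expression; GF-AFC fluorescence gave viability.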
TGFb SMAD3 inh = inhibitors of TGF-b signaling. HepG2 CAGA-GFP TGF-b/SMAD3 reporter, GFP fluorescence, 18 h; TGF-beta stimulated, 500 pg/mL final. Potency, µM (titrated, usually from 46.1 µM), inactives show at the top dose activity, negative = inhibition, usual class: inhibitors. 410,000 tested, 1.2% active; note: % is set by controls: 0 for no effect and ±100 for the full control effect; nearly all actives have a fitted effect of over 65% in size
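Inhibition of TGF-beta-driven CAGA-GFP reporter expression in HEPG2 cells is measured by cellular GFP fluorescence after 18 h stimulation with 500 pg/mL recombinant TGF-beta in 1% FBS medium at 37 degrees C.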
S2 tox = viability counter-screen for ATXN expression inhibitors; 400,000 tested, 0.49% active; Potency, µM (doses to about 56.7 µM), hits mostly cytotoxic; AID 651635; S2 cells (HEK-293 line with an ATXN2-luciferase reporter) viability, CellTiter-Fluor protease fluorescence, 24 h; note: nearly all actives have a fitted effect of over 40% in size
Gal4-VP16 FLuc = Gal4-VP16 reporter inhibition counter-screen; 310,000 tested, 3.5% active; Potency, µM (highest dose often 53.6 µM), without a hit: top-dose activity, negative = inhibition, most hits filed as inhibitors; Drosophila S2 Gal4-VP16 UAS-luciferase, luminescence, 20 h;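 note: Gal4-VP16 expression switched on by copper sulfate through the metallothionein promoter; % is set by controls: 0 for no effect and ±100 for the full control effect; nearly all actives have a fitted effect of over 50% in size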
HepG2 viability = kills HepG2 cells in TGF-b inhibitor counter-screen; Potency, µM (highest dose often 46.1 µM), for inactives: at the top dose activity change, negative = cytotoxicity, usual class: cytotoxic; HepG2 CAGA-GFP viability, ATP luminescence, 18 h; AID 588856; 410,000 tested, 0.76% active
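CellTiter-Glo luminescence gave cytotoxicity after 18 hours at 37 degrees C. The cells were HepG2 CAGA-GFP in 1% FBS DMEM, stimulated with 500 pg/mL TGF-beta after compound addition. %Activity was normalised to no-cell wells (complete cell-killing) and DMSO (no toxicity), and curves were fitted and classified.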
RORg inh = ROR gamma (mouse) transcription inhibition. Drosophila S2 Gal4-RORgamma UAS-luciferase reporter, 20 h. Potency, µM (top dose mostly 53.6 µM), without a hit: at the highest dose activity change, negative = inhibition, usual class: inhibitors. 310,000 tested, 5.4% active. AID 2551; note: % is set by controls: 0 for no effect and ±100 for the full control effect; nearly all actives have a fitted effect of over 60% in size
Target sequence (P51450 whole entry, looked up, the tested form may be a part): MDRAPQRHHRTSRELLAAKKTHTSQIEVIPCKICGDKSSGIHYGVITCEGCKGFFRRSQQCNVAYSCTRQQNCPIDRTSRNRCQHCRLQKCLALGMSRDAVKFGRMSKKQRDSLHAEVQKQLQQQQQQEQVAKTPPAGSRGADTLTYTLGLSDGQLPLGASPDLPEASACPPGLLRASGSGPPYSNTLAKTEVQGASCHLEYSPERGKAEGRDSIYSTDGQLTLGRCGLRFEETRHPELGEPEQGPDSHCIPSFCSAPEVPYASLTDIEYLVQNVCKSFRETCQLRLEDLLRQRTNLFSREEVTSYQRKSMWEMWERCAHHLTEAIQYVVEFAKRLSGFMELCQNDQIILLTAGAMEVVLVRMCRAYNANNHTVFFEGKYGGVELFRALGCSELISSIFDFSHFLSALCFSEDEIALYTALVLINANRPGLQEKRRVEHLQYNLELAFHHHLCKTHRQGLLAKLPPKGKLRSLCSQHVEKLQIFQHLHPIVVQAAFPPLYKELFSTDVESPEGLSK
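Compounds are pin-transferred onto Drosophila Schneider cells expressing a copper-inducible Gal4–ROR gamma transactivation domain fusion. After 1 hr, copper sulfate is added to 700 uM final; luciferase is read 20 hr later.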
* = called active by the depositor; i = inactive; u = inconclusive; x = no result shown; [ ] = remark or other dose. The list is not random: actives were taken first. Their share in the collection is about 6.1%. Calls come from the whole dose curve; as a rule, active = well fitted curve in the direction sought with a large enough effect; inconclusive = small, poorly fitted or top-dose-only effect, or another doubt; inactive = no such curve, though single readings can be large; an effect the other way counts as inactive or inconclusive. Potency is the fitted concentration of half-maximal effect.

SMILES	ATXN2 expr inh	TGFb SMAD3 inh	S2 tox	Gal4-VP16 FLuc	HepG2 viability	RORg inh
c1ccc(Oc2nc(-c3ccccn3)nc3ccccc23)cc1	u	0%	i	3.2µM*	-8%	0.63µM*
COc1ccc(C2c3c(-c4ccccc4)n[nH]c3C(=O)N2c2ccc(C(=O)O)cc2)c(OC)c1 (centres undefined)	13%	34%	i	x	6%	x
CCN(CC)CCCNC(=O)c1cc2c(-c3ccc(Cl)cc3)nn(C)c2s1	25µM*	u	x	u	-93%	u
O=C(N/N=C/c1cnc(N2CCCCC2)s1)c1ccc(Cl)cc1	x	-3%	u	u	-25%	2.2µM*
Cc1cc(C)cc(NC(=S)NCCc2ccc(S(N)(=O)=O)cc2)c1	-38%[11.3 µM]	0%	i	u	6%	10µM*
CC(C)(C)n1ncc2c(=O)n(Cc3ccc(F)c(C(F)(F)F)c3)cnc21	x	u	x	x	-12%	x
Nc1nc[nH]c(=O)c1N	x	18%	x	x	6%	x
COc1ccc(C(=O)NNc2ncnc3c2cnn3-c2ccc(C)c(Cl)c2)cc1	46%	17%	i	x	-1%	x
COc1ccc(Cl)cc1C(=O)O/N=C(\N)c1ccccn1	x	-7%	u	-13%	-32%	32%
S=c1nc(Cc2ccc(Cl)cc2)[nH]c2ccccc12	-12%	-16%	i	11µM*	-18%	1.8µM*
c1cn2c(NC3CCCCC3)c(-c3ccc(SC4CCCCC4)cc3)nc2cn1	10%	2.8µM*	x	x	-1%	x
CC(C)(C)c1nnc2sc(SCC(=O)c3ccccc3)nn2c1=O	-27%	7%	i	x	-34%	2%[0.365 µM]
CC1=C(C(=O)N(C)C)C(c2cccs2)NC(=O)N1 (centres undefined)	0%	-11%	i	-1%	-9%	19%
CC(C)=CCc1cc([C@@H]2COc3c(ccc4c3C=CC(C)(C)O4)C2)c(O)cc1O	u	14µM*	x	x	16µM*	x
Cc1cc(C)n(-c2ccc(C(=O)Nc3ccc(S(=O)(=O)NCc4ccco4)cc3)cc2)n1	-31%	u	i	16µM*	-22%	u
Clc1ccccc1-c1nc(-c2ccccc2)n[nH]1	76%	0%	i	u	-56%	-16%
CC(C)c1ccc(-c2nnn(CCC(=O)O)n2)cc1	0.56µM*	0%	i	u	-2%	0.4µM*
CC1(C)Cc2c(C#N)c(N)sc(=S)c2CS1	-17%	-7%	i	-22%	3.5µM*	u
COC(=O)c1cc(NC(=O)Cn2ncc3c2-c2ccccc2OC3)cc(C(=O)OC)c1	-11%	-23%	i	x	-29%	x
CC(C)c1ccc(O)c(NC(=S)NC(=O)c2ccc3c(c2)OCO3)c1	36%	14µM*	i	1.4µM*	-84%	0.56µM*
CCCC[n+]1ccn(-c2nc3ccccc3nc2[N-]S(=O)(=O)c2ccccc2)c1	6%	5%	i	0%	3%	27%
O=C(N/N=C/c1c(O)ccc2ccccc12)c1ccc(CO)nc1	4µM*	-5%	i	6.3µM*	-23%	4µM*
O=C(NC(=S)NC1CCCC1)c1ccccc1	78%	3%	i	10µM*	-9%	7.1µM*
Cn1c2ccccc2c(=O)c2c(=O)n(Cc3ccco3)c(-c3ccc(F)cc3)nc21	-18%	-13%	i	-4%	20µM*	-2%
COc1cc(/C=N/NC(=S)NCCN2CCOCC2)ccc1O	3%	5%	u	-10%	5%	u
SMILES	ATXN2 expr inh	TGFb SMAD3 inh	S2 tox	Gal4-VP16 FLuc	HepG2 viability	RORg inh
COc1cccc(C=NNc2ccc([N+](=O)[O-])cn2)c1OC	u	16%	u	x	7%	x
CCCn1nnnc1NC(=O)c1cc(Cl)ccc1Cl	-11%	9%	i	2.2µM*	18%	1.6µM*
O=[N+]([O-])c1cc2c(cc1/C=N/n1c(-c3ccccn3)n[nH]c1=S)OCO2	-22%	u	i	-2%	0%	-16%[10 µM]
C[C@@H](NC(=O)c1nc[nH]c1C(=O)N[C@H](C)c1ccccc1)c1ccccc1	-25%	u	i	x	-13%	x
Cc1ccc(Nc2nnc(SCC(=O)c3ccc(Br)s3)s2)c(C)c1	5%	-42%	i	u	4%	35µM*
COC(=O)c1ccc(C(/C=C/[C@@H](C)C(=O)N[C@H](C)CO)NC(=O)OCc2ccccc2)cc1 (some centres undefined)	x	x	x	19%	x	-1%
O=C(N/C=N/OCc1ccc(Cl)cc1Cl)NOCc1c(Cl)cccc1Cl	u	-16%	i	u	18µM*	u
C/C(=N/Nc1ncc(C(F)(F)F)cc1Cl)c1ccncc1	-5%	-14%	i	u	-12%	u
CCOC(=O)N/N=C\c1ccc([N+](=O)[O-])o1	u	u	u	-7%	-49%	-19%
CCOC(=O)C(C)/C(C)=N/NC(=O)c1cc2ccccc2cc1O (centres undefined)	-27%	-6%	i	13µM*	5%	11µM*
Nc1ccc(C(=O)OCC(O)CO)cc1 (centres undefined)	-1%	x	i	x	x	x
Cc1ccc(/C=N/N(C)S(=O)(=O)c2ccc(C)cc2)cc1	-23%	-26%	i	18µM*	-5%	16%
CC(C)NC(=O)c1ccc(C=O)cc1	5%	x	i	x	x	x
COc1ccc(OC)c2sc(N(CCCN(C)C)C(=O)CCS(=O)(=O)c3ccccc3)nc12	u	u	x	x	-96%	x
COc1ccc(-c2[nH]ncc2Oc2ccccc2OC)c(O)c1	7%	-21%	i	u	-25%	11µM*
CC(C)(C)c1ccc(O)c(N=Cc2cc(Br)ccc2O)c1	x	-7%	i	u	2%	10µM*
C=C(Br)Cn1c(CCC)nc2ccccc21	-11%	9%	i	-4%	-9%	u
Cc1ccc(S(=O)(=O)Nc2ccc3c(c2)CC(=O)N([C@H](C)CO)C[C@@H](C)[C@H](CN(C)Cc2ccc(-c4ccccc4)cc2)O3)cc1	u	11µM*	22µM*	x	-93%	x
CCOc1ccc(N2C(=O)CC(SCc3nc4ccccc4[nH]3)C2=O)cc1 (centres undefined)	24%[11.3 µM]	-2%	i	u	2%	11µM*
